In PubChem BioAssay (EPA / NIEHS):
Inconclusive results are not listed. Activity calls are given as the source filed them. How the source made its calls: active means hit-call score of the fitted dose curve at least 0.9, where 1 is the maximum; inactive means score below 0.9.

The molecules below were run on ABC Transporter (ABCB11), ABCB11 (gene 8647) (assay: CLD_ABCB11_24hr: CellzDirect (CLD) Gene Expression Assay for ABC Transporter (ABCB11) at 24 hours (AID 2283674)).
Description: CLD_24hr is a cell-based, multiplexed-readout assay that uses hepatocyte, a human liver primary cell, with measurements taken at 24 hours after chemical dosing in a 96-well plate.CLD_ABCB11_24hr is one of 16 assay component(s) measured or calculated from the CLD_24hr assay. It is designed to make measurements of mRNA induction, a form of inducible reporter, as detected with chemiluminescence signals by Quantitative Nuclease Protection Assay (qNPA) technology.Data from the assay component CLD_ABCB11_24hr was analyzed at the endpoint, CLD_ABCB11_24hr, in the positive analysis fitting direction relative to DMSO as the negative control and baseline of activity. Using a type of inducible reporter, gain-of-signal activity can be used to understand changes in the reporter gene as they relate to the gene ABCB11. Furthermore, this assay endpoint can be referred to as a primary readout. To generalize the intended target to other relatable targets, this assay endpoint is annotated to the transporter intended target family, where subfamily is ABC transporter.
Human hepatocyte cultures were treated daily for two consecutive days with fresh dosing solutions containing appropriate concentrations of the 320 ToxCast chemicals (chemical identities were blinded to CellzDirect and other ToxCast collaborators), vehicle control (0.2% DMSO), and positive control inducers as summarized in Table 1. Due to the large number of treatment groups and chemicals examined, the ToxCast chemicals were divided into two groups (spanning two independent cultures of hepatocytes from separate donor preparations (Hu778: ToxCast plates 1 and 2; Hu776: ToxCast plates 3 and 4). Each preparation of human hepatocyte cultures was treated with respective vehicle control, medium only control, set of six positive controls/reference chemicals for the five hepatic receptor pathways, and a subset of eight of the ToxCast chemicals (indoxacarb, pyrithiobac-sodium, norflurazon, cyhalofop-butyl, methomyl, thiram, acetochlor, and propiconazole). These replicate data, coupled with internal replicates designed within the blinded ToxCast chemical library, provided additional data to evaluate interindividual differences between hepatocyte preparations and their potential impact on chemical profiles.Cell morphology and integrity were evaluated using phase-contrast microscopy as an indicator of hepatocyte cell health (Tyson & Green, 1987). Cultures for each treatment group (i.e., media, vehicle [0.2% DMSO], positive control inducers [multiple concentrations], and the ToxCast chemicals [multiple concentrations]) were observed and cell morphology was assessed relative to vehicle control cultures at each harvest time point (0, 6, 24, or 48 h). […] Images were evaluated at the conclusion of the study to assess changes in cell integrity and account for the effects of chemical exposure on uncharacteristic changes in concentration-dependent gene expression profiles. The results from these determinations of apparent cytotoxicity were annotated (yes/no) alongside the corresponding qNPA data for reference.At the conclusion of each treatment period, hepatocyte cultures (96-well) were washed with 1 volume of HBSS, lysed by addition of 25 ul ArrayPlate lysis buffer (HTG, Tucson, AZ), and 70 ul/well of Denaturation Oil, denatured by incubation at 95C for 10 min, and frozen at approximately -70C until analysis by nuclease protection assay (qNPA) (Roberts et al., 2007). For qNPA analysis, cell lysates were thawed at 50C for approximately 30 min, qNPA probes were added, and samples were incubated at 95C for 10 min to begin the detection process by denaturing the target RNA, dissociating the duplexes and secondary structure hybridization. At the conclusion of the hybridization period, S1 nuclease reagent was added to each sample to digest all nonprotected nucleotides at 50C for 60-90 min. […]

Row | SMILES | outcome | AC50
1 | Oc1ccccc1-c1ccccc1 | inactive | 
2 | CCc1nn(C)c(C(=O)NCc2ccc(C(C)(C)C)cc2)c1Cl |  | 34.8 µM (active)
3 | C=CC1(C)OC(=O)N(c2cc(Cl)cc(Cl)c2)C1=O (stereo unspecified) | inactive | 
4 | CC(C)(C)c1ccc(CSc2cnn(C(C)(C)C)c(=O)c2Cl)cc1 | inactive | 
5 | COc1nc(C)nc(NC(=O)NS(=O)(=O)c2ccccc2Cl)n1 | inactive | 
6 | COP(=S)(OC)Oc1nc(Cl)c(Cl)cc1Cl | inactive | 
7 | COc1nc(C)nc(NC(=O)NS(=O)(=O)c2ccccc2CCC(F)(F)F)n1 | inactive | 
8 | COC(=O)c1ccccc1C(=O)OC | inactive | 
9 | CCCCOC(=O)c1ccccc1C(=O)OCCCC | inactive | 
10 | C#CCOS(=O)OC1CCCCC1Oc1ccc(C(C)(C)C)cc1 (stereo unspecified) | inactive | 
11 | COC(=O)C(C)Oc1ccc(Oc2ccc(Cl)cc2Cl)cc1 (stereo unspecified) | inactive | 
12 | CCCN(CCC)c1c([N+](=O)[O-])cc(S(N)(=O)=O)cc1[N+](=O)[O-] | inactive | 
13 | CCCCC(CC)COC(=O)c1ccccc1C(=O)OCC(CC)CCCC (stereo unspecified) | inactive | 
14 | COC(=O)N(OC)c1ccccc1COc1ccn(-c2ccc(Cl)cc2)n1 |  | 6.18 µM (active)
15 | CN(C)C(=S)SSC(=S)N(C)C | inactive | 
16 | O=C(O)c1nc(Cl)ccc1Cl | inactive | 
